Source: PubChem BioAssay (National Center for Advancing Translational Sciences (NCATS))
In the library only some 19% were active in any assay of this set; here they are far more common.
KB-3-1 tox = qHTS assay for MDR1-selective chemotherapeutics: Primary screen using the parental adenocarcinoma cell KB-3-1 | KB-3-1 viability, CellTiter-Glo ATP luminescence, 72 h | Potency, µM (doses to about 46.1 µM), actives largely listed as cytotoxic | 1.4% of 400,000 active | AID 1347075, 2019; also: nearly all actives have a fitted effect of over 60% in size
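Here the drug-naive KB-3-1 line serves as comparator for MDR sub-line selectivity; cells received compound titrations, 72 h at 37 °C, then CellTiter-Glo readout.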
TDP1 cell noCPT = qHTS for Inhibitors of human tyrosyl-DNA phosphodiesterase 1 (TDP1): qHTS in cells in absence of CPT; 15% of 420,000 active; DT40 Tdp1-/- hTDP1 cells, no CPT, ATP luminescence, 48 h; AID 686978, 2013; Potency, µM (highest dose often 46.2 µM), without a hit: at the top dose activity change, negative = growth inhibition, usual class: inhibitors; also: nearly all actives have a fitted effect of over 55% in size
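Camptothecin absent (DMSO only). Human TDP1-complemented DT40 knockout cells, 400 cells/well, 37 °C for minimum 48 hr; ATP measured via CellTiter-Glo, 30 min dark incubation, luminescence.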
KB-V1 cytotox = qHTS assay for MDR1-selective chemotherapeutics: Primary screen using the drug-selected MDR subline cells KB-V1. KB-V1 MDR cells viability, CellTiter-Glo, 72 h. Potency, µM (titrated, usually from 46.1 µM), most hits filed as cytotoxic. 3.4% of 400,000 active. AID 1347076, 2019; also: nearly all actives have a fitted effect of over 60% in size
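KB-V1 cells (P-gp-expressing MDR subline of KB-3-1) in phenol-red-free DMEM with 10% FBS were exposed to library compounds over a concentration series for 72 h at 37 degrees C. Viability read by CellTiter-Glo luminescence; concentration-effect curves fitted after normalization.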
HT1080 IDH1KD tx = qHTS for induction of synthetic lethality in tumor cells producing 2HG: qHTS for the HT-1080-IDH1KD cell line; HT-1080 IDH1 knockdown viability, ATP luminescence, 48 h; Potency, µM (doses to about 46.1 µM), inactives show at the top dose activity, negative = toxicity, actives largely listed as cytotoxic; 2% of 360,000 active;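 also: 0% = DMSO wells and -100% = cell-free medium wells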
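Cytotoxicity counter-line: IDH1KD HT-1080, 48 h, CellTiter-Glo. Curves classed by r2, magnitude and activity.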
HT1080-NT tox = qHTS for induction of synthetic lethality in tumor cells producing 2HG: qHTS for the HT-1080-NT fibrosarcoma cell line. HT-1080-NT fibrosarcoma viability, CellTiter-Glo ATP luminescence, 48 h. Potency, µM (series often up to 46.1 µM), inactives show top-dose activity, negative = less viability, usual class: cytotoxic. 1.6% of 360,000 active. AID 686970, 2013;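 also: NT is the 2HG producing partner of a matched IDH1 knockdown line; 0% = DMSO-treated cells and -100% = media-only wells without cells; nearly all actives have a fitted effect of over 55% in size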
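Viability by CellTiter-Glo luminescence after 48 h compound exposure at 37C of HT-1080-NT cells (750/well, RPMI, 5% FBS). % activity scaled between DMSO wells and medium-only wells, then curve-fitted and categorized by curve class.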
DT40 TDP1 CPT = qHTS for Inhibitors of human tyrosyl-DNA phosphodiesterase 1 (TDP1): qHTS in cells in presence of CPT; chicken DT40 Tdp1-/-;hTDP1 cells + 20 nM CPT, ATP luminescence, 48 h; Potency, µM (titrated, usually from 46.2 µM), for inactives: top-dose activity change, negative = growth inhibition, hits mostly inhibitors; 12% of 420,000 active; AID 686979, 2013; also: nearly all actives have a fitted effect of over 55% in size
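Chicken DT40 Tdp1-/- cells complemented with human TDP1, 400 cells/well, exposed to compounds plus 20 nM camptothecin for at least 48 h at 37 C; viability read as ATP content by CellTiter-Glo luminescence.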
The depositor's hits bear a star; [ ] = another dose, or the depositor's remark. Calls follow the shape of the dose curve; as a rule, active = well fitted curve in the direction sought with a large enough effect; inconclusive = small, poorly fitted or top-dose-only effect, or another doubt; inactive = no such curve, though single readings can be large; an effect the other way counts as inactive or inconclusive. Unless noted, % is scaled to controls: 0 for no effect and ±100 for the full control effect; potency is read from the fitted curve at half-maximal effect.

Cc1cc(NCCCN2CCOCC2)n2nc(C)c(-c3ccc(F)cc3)c2n1 was read as KB-3-1 tox inactive, TDP1 cell noCPT 16.4µM*, KB-V1 cytotox inactive, HT1080 IDH1KD tx inconclusive, HT1080-NT tox inconclusive and DT40 TDP1 CPT inconclusive.
Screening O=C(NCCOc1ccc(F)cc1)c1ccccc1SCc1ccccc1 returned KB-3-1 tox inactive, TDP1 cell noCPT inconclusive, KB-V1 cytotox inconclusive, HT1080 IDH1KD tx -4.8%, HT1080-NT tox -5.8% and DT40 TDP1 CPT -25.5%.
`Cn1c(=O)[nH]c(=O)c2c1nc(N1CCCCC1)n2CCCSc1nc2ccccc2s1` gave KB-3-1 tox inactive, TDP1 cell noCPT 13µM*, KB-V1 cytotox inactive, HT1080 IDH1KD tx -28.1%, HT1080-NT tox -12.0% and DT40 TDP1 CPT 13µM*.
For Cc1c(N(C)S(=O)(=O)c2cc(C(=O)N3CCCC3)ccc2Cl)c(=O)n(-c2ccccc2)n1C the results were TDP1 cell noCPT 2.9%, HT1080 IDH1KD tx 13.9%, HT1080-NT tox -2.5% and DT40 TDP1 CPT -14.6%.
For CCCCCSc1nnc2c(n1)OC(c1ccc(C)s1)N(C(C)=O)c1ccccc1-2 (stereo unspecified) the results were TDP1 cell noCPT 8.2µM* and DT40 TDP1 CPT 18.4µM*.
Screening COc1ccc(CCNC(=O)/C=C/c2ccc(OC)c(S(=O)(=O)N3CCOCC3)c2)cc1 returned KB-3-1 tox inactive, TDP1 cell noCPT 5.8µM*, KB-V1 cytotox inactive, HT1080 IDH1KD tx -2.0%, HT1080-NT tox 1.9% and DT40 TDP1 CPT inconclusive.
`Oc1ccc(OCc2ccccc2)cc1` gave TDP1 cell noCPT inconclusive and DT40 TDP1 CPT 4.04µM*.
For COc1cc(C(=O)NCc2cccs2)ccc1OCc1c(C)noc1C the results were KB-3-1 tox inactive, TDP1 cell noCPT inconclusive, KB-V1 cytotox inactive, HT1080 IDH1KD tx 15.2%, HT1080-NT tox 12.8% and DT40 TDP1 CPT -3.5%.
Screening Cn1nc(C(=O)Nc2cc(Cl)ccc2N2CCCC2)c2ccccc2c1=O returned KB-3-1 tox inactive, TDP1 cell noCPT inconclusive, KB-V1 cytotox inactive, HT1080 IDH1KD tx -0.4%, HT1080-NT tox -3.9% and DT40 TDP1 CPT inconclusive.
`Cc1cc(S(=O)(=O)Nc2cc3c(cc2N2CCOCC2)n(C)c(=O)n3C)ccc1F` gave KB-3-1 tox inactive, TDP1 cell noCPT 9.2µM*, KB-V1 cytotox inactive and DT40 TDP1 CPT 23.1µM*.
Screening O=C(O)/C(=C\c1ccc(Cl)cc1)c1ccc(F)cc1 returned KB-3-1 tox inactive, TDP1 cell noCPT -3.0%, KB-V1 cytotox inactive, HT1080 IDH1KD tx 8.8%, HT1080-NT tox 3.5% and DT40 TDP1 CPT 2.6%.
O=[N+]([O-])c1ccc(-c2nn(-c3ccccc3)cc2/C=N/n2c(-c3ccncc3)n[nH]c2=S)cc1 was read as KB-3-1 tox inactive, TDP1 cell noCPT 18.4µM*, KB-V1 cytotox inactive, HT1080 IDH1KD tx 15.9%, HT1080-NT tox 19.8% and DT40 TDP1 CPT inconclusive.
CCOC(=O)c1c(NC(=O)CNCCOC)sc2c1CCCC2 was read as KB-3-1 tox inactive, TDP1 cell noCPT 11.6µM*, KB-V1 cytotox inactive, HT1080 IDH1KD tx 4.3%, HT1080-NT tox -0.6% and DT40 TDP1 CPT inconclusive.
`Nc1c(S(=O)(=O)c2ccccc2)c2nc3ccccc3nc2n1/N=C/c1cccc(O)c1` gave KB-3-1 tox inconclusive, TDP1 cell noCPT 23.1µM*, KB-V1 cytotox inconclusive, HT1080 IDH1KD tx -2.6%[9.24 µM], HT1080-NT tox -30.0% and DT40 TDP1 CPT 14.6µM*.
